Common to all, as to assay: Primary qHTS to identify gynecologic anti-cancer compounds using libraries of approved drugs and bioactive compounds (AID 1345084); also: nearly all actives have a fitted effect of over 55% in size
Holding throughout (conditions): Gynecologic cancer cell panel viability, ATPlite luminescence, 48 h; series mostly up to 57.5 µM
Background: In qHTS, concentration-response curves come from the screen itself.

The subject of one experiment is OV90. In a few lines:
(§1)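 Cytotoxicity screen measuring ATP content by luciferase luminescence. Each compound is applied at five concentrations for 48 h at 37 C with 5% CO2.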

A further experiment relates to PA-1. In a few lines: as §1
Another experiment relates to Tov-21-G. In a few lines: as §1
The next experiment has as its system Tov112D. In a few lines:
as §1

Results filed as inconclusive are left out. Calls of active or inactive are those of the source. Calls follow the shape of the dose curve; as a rule, active = well fitted cell-killing curve with a large enough effect; inconclusive = small, poorly fitted or top-dose-only effect, or effect the other way; inactive = flat fitted curve, though single readings scatter.
Potency is read from the fitted curve at half-maximal effect.

`CCc1cnc(N2CCC(c3nc(COc4ccc(-n5cnnn5)cc4)cs3)CC2)nc1`: the Potency entry with OV90, with PA-1, in the experiment with Tov-21-G and with Tov112D was “inactive” each time.

On to `COc1ccc2c(c1O[C@H]1CCNC1)CCC2`, for which the Potency entry in the experiment with OV90, in the experiment on PA-1, in the experiment on Tov-21-G and in the experiment with Tov112D was “inactive” in each case.

For the molecule `O=C(NCc1ccccc1-c1ccccc1C(=O)NCCc1ccccn1)OCc1ccccc1`, the Potency result in the experiment on OV90, in the experiment with PA-1, with Tov-21-G and in the experiment with Tov112D was “inactive” each time.

With `O=C(NS(=O)(=O)c1ccc(Br)s1)c1ccc(Cl)cc1Cl`, the Potency result with OV90, in the experiment with PA-1, in the experiment on Tov-21-G and with Tov112D was “inactive” each time.

Take `Cc1nc(C#Cc2ccnc(Cl)c2)c(C)n1-c1ccc(F)cc1`: the Potency result in the experiment with OV90, with PA-1, in the experiment on Tov-21-G and in the experiment with Tov112D was “inactive” in each case.

For the molecule `Nc1nc(O)c(C2=C3C(=Nc4ccccc43)C(=O)NCC2)[nH]1`, the Potency entry in the experiment on OV90, in the experiment with PA-1, in the experiment with Tov-21-G and in the experiment on Tov112D was “inactive” each time.

`CC(C)=C[C@@H]1[C@H](CO[C@@H]2O[C@H](CO)[C@@H](O)[C@H](O)[C@H]2O)C1(C)C`: the Potency entry in the experiment on OV90, in the experiment on PA-1, in the experiment on Tov-21-G and in the experiment on Tov112D was “inactive” throughout.

As to `CCn1c(N)c(C(=O)NC)c(=O)c2ccc(C#CC(C)(O)COC)nc21` (stereo unspecified), the Potency result with OV90, with PA-1, in the experiment with Tov-21-G and with Tov112D was “inactive” each time.

Consider `C/C(=C/CO)CCC1C(C)CCC2C(C)(C)CCCC12C` (stereo unspecified), for which the Potency entry with OV90, with PA-1, in the experiment with Tov-21-G and in the experiment on Tov112D was “inactive” in each case.

In the case of `O=C(CNC(=O)c1cccc(C(F)(F)F)c1)N[C@@H]1CCN(Cc2ccc(Cl)cc2)C1`, the Potency result in the experiment with OV90, with PA-1, in the experiment on Tov-21-G and with Tov112D was “inactive” throughout.

`Fc1ccc(-c2cncc(CN3CCN(c4cccc5c4OCCO5)CC3)c2)cc1`: the Potency entry in the experiment with OV90, in the experiment on PA-1, with Tov-21-G and in the experiment with Tov112D was “inactive” in each case.

`COC(=O)CC1OC(C)C2=C(O)c3c(O)cccc3C(=O)C23OC13` (stereo unspecified): the Potency is 10 µM (active) in the experiment with OV90, 3.98 µM (active) in the experiment on PA-1, 6.31 µM (active) in the experiment with Tov-21-G and 6.31 µM (active) in the experiment on Tov112D.

For the molecule `CCN(Cc1ccccc1)C(=O)Cn1c(=O)n(C)c2cnc(-c3ccccc3)nc21`, the Potency result with OV90, in the experiment with PA-1, in the experiment with Tov-21-G and in the experiment on Tov112D was “inactive” each time.

Turning to `CN(C)C(=O)Nc1cccc(-c2ccc(N(C)C)cc2)c1`, the Potency result with OV90, with PA-1, with Tov-21-G and with Tov112D was “inactive” throughout.

As for `Cc1ccc(-c2ncccn2)c(C(=O)N2C[C@H](COc3ccc(F)cn3)CC[C@H]2C)c1`, the Potency entry in the experiment with OV90, in the experiment on PA-1, with Tov-21-G and with Tov112D was “inactive” throughout.

For the molecule `O=C(N[C@H]1CCC[C@H](CO)C1)C1CCN(c2nc3cc(Cl)c(-c4ccc(Cl)cc4)cc3o2)CC1`, the Potency result in the experiment on OV90, in the experiment on PA-1, in the experiment with Tov-21-G and in the experiment with Tov112D was “inactive” each time.

In the case of `Cc1ccc(NC(=O)c2ccc(CN3CCNCC3)cc2)cc1Nc1nccc(-c2cccnc2)n1`, the Potency with OV90 was 14.1 µM (active); in the experiment with PA-1 it was 12.6 µM (active); with Tov-21-G it was 28.2 µM (active); with Tov112D, 28.2 µM (active).

`CCOC(=O)CCNc1cc(N2CCc3ccccc3CC2)nc(-c2cccnc2)n1`: the Potency entry in the experiment with OV90, in the experiment on PA-1, in the experiment on Tov-21-G and with Tov112D was “inactive” throughout.

In the case of `COc1ccccc1C(=O)Nc1cc2c(cc1N1CCCC1)n(C)c(=O)n2C`, the Potency entry with OV90, with PA-1, in the experiment on Tov-21-G and in the experiment with Tov112D was “inactive” in each case.

As for `Cc1[nH]c2ccc(F)cc2c1-c1nc2c3cccnc3c3ncccc3c2[nH]1`, the Potency is 5.62 µM (active) with OV90, 7.94 µM (active) with PA-1 and 3.98 µM (active) in the experiment with Tov112D. The Potency result in the experiment with Tov-21-G was “inactive”.

With `Nc1cccc(CNC(=O)c2ccc(Oc3ccc(OCc4cccc(F)c4)cc3)nc2)c1`, the Potency entry in the experiment on OV90, in the experiment with PA-1, in the experiment on Tov-21-G and with Tov112D was “inactive” throughout.

Consider `Cc1cc(F)ccc1[C@H]1C[C@@H](N2CCN3C(=O)CC[C@H]3C2)CCN1C(=O)N(C)[C@H](C)c1cc(C(F)(F)F)cc(C(F)(F)F)c1`, for which the Potency entry in the experiment on OV90, in the experiment with PA-1, in the experiment on Tov-21-G and in the experiment on Tov112D was “inactive” in each case.

As to `CC(=O)OC(C)(C)/C=C/C(=O)C(C)(O)C1C(O)CC2(C)C3CC=C(C(C)(C)C(=O)O)C(CC(=O)O)C3(C)C(=O)CC12C` (stereo unspecified), the Potency result with OV90, with PA-1, in the experiment with Tov-21-G and in the experiment on Tov112D was “inactive” in each case.

Take `CS/C=C/C(=O)O[C@@H]1CCC2=CC(=O)C(=C(C)C)C[C@]2(C)[C@H]1C`: the Potency result with OV90, with PA-1, in the experiment on Tov-21-G and in the experiment on Tov112D was “inactive” throughout.

`COc1cc2ncnc(Nc3cccc(I)c3)c2cc1OC`: the Potency result in the experiment with OV90, in the experiment on PA-1, with Tov-21-G and in the experiment on Tov112D was “inactive” in each case.

For the molecule `N#Cc1ccc(-c2ccc(S(=O)(=O)Nc3cccc(N)n3)cc2)cc1`, the Potency entry in the experiment on OV90, in the experiment on PA-1, in the experiment with Tov-21-G and with Tov112D was “inactive” throughout.

Regarding `CC#CC(=O)Nc1ccc2ncnc(Nc3cccc(Br)c3)c2c1`, the Potency result in the experiment with OV90 is “inactive”. For the same molecule, the Potency in the experiment with PA-1 is 7.94 µM (active); in the experiment with Tov-21-G, 14.1 µM (active); in the experiment with Tov112D it was 12.6 µM (active).

`COc1cc(/C=C2\CC[C@H]3COC[C@@H](c4cc(F)c(F)c(F)c4)N3C2=O)ccc1-n1cnc(C)c1`: the Potency result in the experiment with OV90, in the experiment with PA-1, with Tov-21-G and with Tov112D was “inactive” in each case.

As for `Nc1c(S(=O)(=O)c2ccccc2)c2nc3ccccc3nc2n1-c1ccc(F)cc1`, the Potency result in the experiment with OV90, with PA-1, with Tov-21-G and in the experiment on Tov112D was “inactive” each time.
